Consider 40 compounds from PubChem BioAssay.

Calls of active or inactive are those of the source.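 How the source made its calls: active means inhibition of the reporter signal at or above 50%; inactive means inhibition below 50%.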

A short description of this experiment: TLR3 IRF3 reporter activation blockers – cell-based, poly I:C stimulus, luciferase, 10K MLSCN set, primary screen (AID 602277). As to conditions: HEK293-TLR3 RL24 IRF3 luciferase reporter, at 10 µM, hits give high values.
As to `NS(=O)(=O)c1ccc(NC(=O)CSc2nnc(Cc3cccs3)n2-c2ccccc2)cc1`, the inhibition (usually the change of the read-out against control, counted positive when it falls) is 21.4% (inactive).

Consider `O=C(O)CSc1ncn[nH]1`, for which the inhibition is 12.4% (inactive).

With `Cc1ccc2c(C(=O)CN3CCSCC3)c(C)[nH]c2c1`, the inhibition was -12.9% (inactive).

For the compound `COc1cccc(CC(=O)Nn2c(C)nc3ccccc3c2=O)c1`, the inhibition was 98% (active).

Turning to `Cc1nnc(SCc2cccc(Oc3ccccc3)c2)n1N`, the inhibition was 98.8% (active).

Take `CC(CCc1ccccc1)NC(=O)C1CCN(S(=O)(=O)c2cnc[nH]2)CC1` (stereo not given): the inhibition was 18% (inactive).

Take `Cc1ccc(C)n1-c1ccc(-n2cnnn2)cc1`: the inhibition was 9.74% (inactive).

Take `CC(OC(=O)CNC(=O)C12CC3CC(CC(C3)C1)C2)C(=O)Nc1ccc(N2CCOCC2)cc1` (stereo not given): the inhibition is -14.5% (inactive).

Regarding `CC(C)CC(c1nnnn1C(C)(C)C)N1CCN(C2CCCC2)CC1` (stereo not given), the inhibition is 13.5% (inactive).

For `CCOC(=O)C1=C(c2ccccc2)N2CCS(=O)(=O)N=C2S1`, the inhibition is 20.5% (inactive).

For the compound `CCOC(=O)Nc1ccc2c(c1)N(C(=O)CCN1CCOCC1)c1ccccc1S2`, the inhibition is 18.1% (inactive).

Regarding `c1cnc(NCCNc2ncccn2)nc1`, the inhibition was 2.33% (inactive).

As to `CN(C)C(=O)COc1ccc2cc(-c3ccccc3)c(=O)oc2c1`, the inhibition was 98.1% (active).

As for `COc1ccc(COC(=O)c2n[nH]c3ccccc23)cc1F`, the inhibition is -49.8% (inactive).

Take `Cc1cc(C(=O)COC(=O)CCc2nc3ccccc3s2)c(C)n1C`: the inhibition is 7.6% (inactive).

For the compound `Cn1c(=O)cc(SCC(=O)NCc2cccnc2)c2ccccc21`, the inhibition is 9.63% (inactive).

Turning to `CSc1ccc(-c2cc(=O)c3ccccc3o2)cc1`, the inhibition was -41.6% (inactive).

Turning to `Cn1c(C(=O)OC(C(=O)NC2CCCC2)c2cccnc2)cc2sccc21` (stereo not given), the inhibition was 15.4% (inactive).

As for `C=CCSc1nnc(-c2ccc(Cl)cc2Cl)o1`, the inhibition was -58.3% (inactive).

As for `COCc1nnc(SCC(=O)NC(C)c2ccccc2)n1-c1ccccc1` (stereo not given), the inhibition was 14.9% (inactive).

For the compound `Cc1nc2ccc(F)cc2cc1C(=O)NCC1CCCO1` (stereo not given), the inhibition was 27.4% (inactive).

Regarding `COc1ccc(OCCOC(=O)c2cccc(-n3cnnn3)c2)cc1`, the inhibition was -15.7% (inactive).

For `Cc1occc1-c1nnc(SCC(=O)N2CCOCC2)n1Cc1ccco1`, the inhibition is 12.6% (inactive).

As for `COc1ccccc1C(=O)NCC(c1cccnc1)N(C)C` (stereo not given), the inhibition was 4.98% (inactive).

On to `O=C1NC(=O)C(CC(=O)N(c2ccccc2)C2(C(=O)NC3CCCC3)CCCCC2)N1` (stereo not given), for which the inhibition is 11.4% (inactive).

For `CCOC(=O)N1CCN(C(=O)CN(Cc2ccccc2)S(=O)(=O)c2ccc(OC)c(C)c2)CC1`, the inhibition is 1.48% (inactive).

Consider `O=C(CSc1nc2ccccc2o1)N1CCN(C(=O)c2ccco2)CC1`, for which the inhibition was 3.76% (inactive).

For `c1cc2c(cc1C1CCCN1)OCCCO2` (stereo not given), the inhibition was -8.78% (inactive).

`COCCNC(=O)C(c1ccc(C)o1)N(C(=O)c1snc(C(N)=O)c1N)c1ccc(C)cc1` (stereo not given): the inhibition was 7.41% (inactive).

`O=C(CN1CCN(Cc2ccccc2)CC1)NCC1COc2ccccc2O1` (stereo not given): the inhibition was 98.2% (active).

Turning to `Cc1nc2ccccc2nc1OCC(=O)Nc1cc(C(F)(F)F)ccc1N1CCOCC1`, the inhibition was 8.99% (inactive).

`O=C(COc1ccc(F)cc1)Nc1ccc(-n2cnnn2)cc1`: the inhibition is 1.26% (inactive).

For `COc1ccc(N2CCN(C(=O)CSc3ccccc3)CC2)cc1`, the inhibition was -34.1% (inactive).

`COC(=O)CCn1nnc(-c2ccc(C)cc2)n1`: the inhibition is 24.4% (inactive).

Regarding `COc1cccc(NC(=O)c2ccccc2NS(C)(=O)=O)c1`, the inhibition is 13.1% (inactive).

On to `CN(CC(=O)Nc1cccnc1)S(=O)(=O)c1cc(Cl)ccc1Cl`, for which the inhibition is -13.1% (inactive).

In the case of `CC12CN3CCN(CC(C3)C1(O)CN1CCCCC1)C2` (stereo not given), the inhibition was 35.8% (inactive).

Turning to `CC1CC(C)CN(c2nc3c(c(=O)[nH]c(=O)n3C)n2CCCSc2nc3ccccc3s2)C1` (stereo not given), the inhibition is 11.5% (inactive).

Regarding `O=C(c1cccnc1)N1CCN(C(=O)c2ccccc2F)CC1`, the inhibition is 99.3% (active).

On to `CCOc1nc(NCCC2=CCCCC2)nc(N2CCOCC2)n1`, for which the inhibition is 5.8% (inactive).
